# Shown are actives, neighbours in structure and some others; about 5.3% of the full set was active somewhere.
# Measles CPE – protection of cells from measles virus. Measles virus-infected cells, CPE protection, absorbance. protection (pct of control), % at 4 µM. actives 1.5% (n = 140,000); in the data active means protection mostly above about 24%, no sharp cut-off; inactive means mostly below about 26%
# MT1-MMP txn act – activates MT1-MMP transcription | HT1080 MT1-MMP promoter luciferase reporter, luminescence, overnight; hits give high values | activation factor at 10 µM | actives 0.16% (n = 86,000);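 active means activation factor of at least 2 for MT1-MMP transcription at 10 µM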
# PostGolgi ctrl – growth of the yeast control strain, post-Golgi counter-screen; efflux-deficient yeast background strain, growth absorbance A615, 16 h; actives 5% (n = 98,000); inhibition, % at 10 µM
# PostGolgi yeast – growth inhibition of a yeast mutant, post-Golgi transport screen | AID 739 | inhibition, % at 10 µM | actives 0.9% (n = 98,000) | post-Golgi transport phenotypic cell assay;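 further: yeast cells grown in 1536-well plates; yeast grown about 18 h at 30C before absorbance read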
# * = called active by the depositor; nt = not tested or not shown. Unless noted, no stated cut-off is given here; in the data, active means inhibition above about 30%; inactive means the rest.
SMILES,Measles CPE,MT1-MMP txn act,PostGolgi ctrl,PostGolgi yeast
Cc1cccc(NC(=O)C2(c3ccccc3)CC2(Cl)Cl)c1 (configuration not stated),2.5,nt,35.1*,13.0
CC1=CC(C)(C)N(C(=O)C(C)N2C(=O)c3ccccc3C2=O)c2ccc(C)cc21 (configuration not stated),6.7,1,18.0,5.5
CC(=O)Nc1ccc(-c2csc(NC(=O)CCCc3cccs3)n2)cc1,110.2*,nt,nt,nt
c1ccc(-c2nc3nc4ccccc4nc3n2Cc2ccco2)cc1,15.4,1.7,31.6*,-9.5
COc1ccc(S(=O)(=O)N(CC(=O)NCc2ccco2)c2ccccc2)cc1,12.4,1.2,0.6,-4.0
CC(C(=O)N1c2ccccc2Sc2ccccc21)n1nnc(-c2cccs2)n1 (configuration not stated),4.2,1,31.8*,5.5
CN(C1CCCCC1)S(=O)(=O)c1ccc(NC(=O)CCC(=O)O)cc1,11.7,1.1,7.2,-1.2
CCOc1cc(C)c(S(=O)(=O)Nc2ccc(Cl)cn2)cc1C,9.1,1.1,58.0*,1.0
CCOC(=O)CCCSc1nnc(CCCCCN2C(=O)c3cccc4cccc(c34)C2=O)o1,28.6,nt,nt,nt
Cn1cnnc1SCC(=O)N1CCc2ccccc21,11.4,nt,0.3,26.0
COc1cc(-c2noc(CCCC(=O)NC3CCCCC3)n2)cc(OC)c1OC,10.2,1,9.9,3.1
N#Cc1cc(-c2ccccc2)nnc1Sc1ccc(Cl)cc1,8.9,1,-0.4,1.9
Cc1cccc(Nc2nnc(-c3ccc(N4CCOCC4)c([N+](=O)[O-])c3)c3ccccc23)c1,6.0,nt,nt,nt
O=C(N/N=C/c1coc2ccccc2c1=O)c1cn(-c2ccccc2)nc1-c1ccc(F)cc1,12.6,nt,nt,nt
Cc1cccc(-n2c(C)nc3c(cnn3-c3ccc(F)cc3)c2=O)c1,6.5,1.3,32.8*,-4.0
COc1ccc(C2CC(c3cccs3)=Nc3ccccc3S2)cc1 (configuration not stated),1.6,2.1*,nt,nt
COc1ccc(S(=O)(=O)N2Cc3ccccc3CC2C(=O)Nc2nccs2)cc1OC (configuration not stated),5.2,nt,5.1,1.9
COC(=O)[C@@]1(Cc2ccc(OC)cc2)[C@H]2c3cc(C(=O)N4CCCC4)n(Cc4cc(F)c(F)c(F)c4)c3C[C@H]2CN1C(=O)c1ccccc1,nt,1.2,nt,nt
COc1ccc(Cl)cc1N(C)C(=O)CCc1nc(-c2ccc(C)cc2)no1,31.3,1.1,33.0*,-2.8
O=C1CC(N2CCCCCC2)C(=O)N1c1ccc2c(c1)OCO2 (configuration not stated),6.6,1.1,-2.6,-42.0
CN1C(c2ccc(F)cc2)=CS/C1=C(\C#N)c1nnc2n1-c1ccccc1SC2,30.9*,1.1,11.3,4.7
C/C(=N/OCO/N=C(/C)c1ccc(F)cc1)c1ccc(F)cc1,28.8*,nt,nt,nt
Cc1ccc(S(=O)(=O)Nc2ccc(=O)n(Cc3ccc(Cl)c(Cl)c3)c2)cc1,5.2,nt,11.9,4.2
O=C(CSc1n[nH]c(-c2ccccc2)n1)c1ccccc1,17.6,1.3,8.4,-6.7
Cc1ccc(-n2c(C)cc(C(=O)COc3c(CO)cc(F)cc3CO)c2C)cc1C,8.4,nt,nt,nt
SMILES,Measles CPE,MT1-MMP txn act,PostGolgi ctrl,PostGolgi yeast
CCN(CC)CC(O)COCCC12CC3CC(CC(C3)C1)C2 (configuration not stated),2.0,1.1,4.2,-6.5
COc1cccc(-c2nn(C)c3sc(C(=O)NCc4ccc(C)o4)cc23)c1,18.8,1.2,19.3,11.0
COCCn1c(SCC(=O)Nc2ncc(C)s2)nc2sc3c(c2c1=O)CCC3,19.4,1.1,8.7,3.6
O=[N+]([O-])c1ccc(Oc2cccc(F)c2)c2ccncc12,5.8,nt,38.0*,10.2
CC1C(=O)CC(c2ccccc2)N(C)C1c1ccccc1 (configuration not stated),12.0,1.1,21.6,-0.2
O=C(COCC(=O)N/N=C/c1ccc(F)cc1)N/N=C/c1ccc(F)cc1,3.9,nt,nt,nt
Cc1c(NC(=O)c2cccc(-c3cc4ccccc4oc3=O)c2)cccc1-c1nc2ncccc2o1,5.4,nt,nt,nt
CCOc1ccc(NC(=O)CSc2nnc(-c3ccccn3)n2N)cc1,3.3,1.1,5.2,3.8
Nc1cc(-c2ccc(Cl)cc2)nn1S(=O)(=O)c1cccc2nsnc12,16.4,nt,65.7*,58.0*
c1ccc(CCn2c3ccccc3c3nnc(SCc4ccc5nonc5c4)nc32)cc1,24.2*,nt,9.9,22.1
Cc1ccc(N(C(=O)CS(=O)CC(=O)Nc2ccc(F)cc2)C(C(=O)NC2CCCCC2)c2ccco2)cc1 (configuration not stated),16.4,nt,nt,nt
O=C(c1ccco1)N1CCN(CCOCCOc2cccc3ccccc23)CC1,-0.4,1.2,6.4,1.4
CCOC(=O)c1sc(-c2ccccc2)cc1NC(=O)CSc1nnnn1C,31.9,1.1,74.0*,8.8
CCCCSc1nc(NCc2ccco2)c2c3c(sc2n1)COC(C)(C)C3,6.6,1.2,10.0,-2.2
CCOC(=O)C1=C(C)Nc2nc(SCC)nn2C1c1ccc(OC)cc1 (configuration not stated),4.3,nt,0.1,-1.2
Cc1c(Cc2ccccc2)c(=O)oc2c(C)c(OCc3nn[nH]n3)ccc12,3.5,1.2,0.7,30.8*
Cc1nc(-c2cn[nH]c2-c2ccc(O)cc2O)cs1,5.6,nt,nt,nt
CC(C)N1C(=O)C2C(C(=O)NCc3ccccc3)C3C=CC2(O3)C1C(=O)NC(C)(C)C (configuration not stated),6.6,1.2,42.1*,6.4
CCC(Oc1ccccc1)C(=O)Nc1nnc(C)s1 (configuration not stated),7.4,1.1,31.0*,11.3
Cc1cccc(-c2noc(CN(C(=O)/C=C/c3ccccc3Cl)C(C)C)n2)c1,9.9,nt,nt,nt
CCOC(=O)N1CCN(C(=O)CN(c2ccc(OCc3ccccc3)cc2)S(C)(=O)=O)CC1,27.7*,1.1,-5.3,-0.6
CC(=O)Nc1ccc(/C(C)=N/NC(=O)c2ccccc2Cl)cc1,8.9,nt,nt,nt
CCCOC(=O)c1c(-c2ccc(C)cc2C)csc1NC(=O)C1C2CCC(O2)C1C(=O)O (configuration not stated),10.2,nt,nt,nt
CC1CCc2nc3sc4c(c3c(N)c2C1)CCCC4 (configuration not stated),7.3,nt,nt,nt
O=c1cc(CSc2ccc(S(=O)(=O)N3CCCCC3)cn2)nc2sccn12,2.5,1,73.4*,78.9*
SMILES,Measles CPE,MT1-MMP txn act,PostGolgi ctrl,PostGolgi yeast
CCn1c(SCC(=O)N2CCN(c3ccc(Cl)cc3)CC2)nc2ccccc2c1=O,15.8,1.4,55.4*,-9.9
CCOC(=O)c1ccc(-n2c(N)c(C(=O)NCc3ccco3)sc2=S)cc1,51.1*,1.6,8.1,-3.9
O=C(Nc1ccc(C(F)(F)F)cc1)C1CCCN1S(=O)(=O)c1cccc2cccnc12 (configuration not stated),5.0,1.1,30.1*,2.9
C=CCNC(=O)NC(=O)COC(=O)CC(NC(N)=O)c1ccc(Cl)cc1 (configuration not stated),13.4,nt,nt,nt
COC(=O)CN(c1ccc(OC)cc1)S(=O)(=O)c1c(C)noc1C,6.9,1.3,33.1*,0.9
Cc1cc(C)c2c(n1)sc1c(-c3ccccc3)c(C#N)c(N)nc12,2.5,nt,nt,nt
CC(=O)Nc1ccccc1OCC(=O)N(Cc1ccccc1)C(C)C,0.2,nt,nt,nt
CCOc1ccc2[nH]c(=O)c(CN(CC3CCCN3CC)C(=O)NCc3ccccc3)cc2c1 (configuration not stated),24.5*,1.1,1.8,0.7

# Screens as filed in PubChem.
